Screening data: PubChem, several laboratories
AHR act: AHR activators, primary screen, cell-based, luminescence, luciferase reporter, human; Aryl hydrocarbon receptor (Homo sapiens), P35869; AHR-responsive luciferase reporter cells; activation, % at 5 µM; hit rate 2.5% among 320,000; AID 2796, 2010; in the data active means activation above about 47%
Target sequence (P35869 whole entry, looked up): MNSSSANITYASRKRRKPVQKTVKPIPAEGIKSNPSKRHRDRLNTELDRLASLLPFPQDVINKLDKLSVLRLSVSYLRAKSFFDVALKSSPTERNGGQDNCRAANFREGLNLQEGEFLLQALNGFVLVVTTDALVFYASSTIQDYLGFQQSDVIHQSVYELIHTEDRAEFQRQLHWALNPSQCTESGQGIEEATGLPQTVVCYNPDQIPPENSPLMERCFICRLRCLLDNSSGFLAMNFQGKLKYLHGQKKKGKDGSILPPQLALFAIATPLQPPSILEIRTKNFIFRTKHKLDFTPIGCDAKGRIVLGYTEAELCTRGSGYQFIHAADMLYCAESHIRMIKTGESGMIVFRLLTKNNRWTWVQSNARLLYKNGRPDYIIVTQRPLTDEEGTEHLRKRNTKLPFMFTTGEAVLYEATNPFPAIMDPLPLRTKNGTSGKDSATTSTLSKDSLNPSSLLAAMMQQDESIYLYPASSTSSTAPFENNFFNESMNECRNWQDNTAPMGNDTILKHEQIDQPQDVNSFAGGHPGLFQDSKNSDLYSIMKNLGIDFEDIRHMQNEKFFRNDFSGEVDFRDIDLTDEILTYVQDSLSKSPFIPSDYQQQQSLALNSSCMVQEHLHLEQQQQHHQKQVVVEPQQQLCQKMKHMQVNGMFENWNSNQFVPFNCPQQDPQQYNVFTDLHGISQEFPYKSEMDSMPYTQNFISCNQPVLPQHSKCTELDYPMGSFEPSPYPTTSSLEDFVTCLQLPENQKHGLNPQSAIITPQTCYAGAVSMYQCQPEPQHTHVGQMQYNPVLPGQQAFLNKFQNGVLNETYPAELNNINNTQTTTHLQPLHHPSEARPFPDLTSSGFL
HSF1 inhib: HSF1 inhibitors in luciferase reporter cells, primary screen, cell-based, NIH3T3, luminescence. NIH3T3-HGL HSE-luciferase, MG132-induced, luminescence 8 h; hits give low values. activity change, negative = inhibition, % at 7.5 µM (by protocol). hit rate 0.77% among 300,000. AID 2098, 2009;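 active means more than half of replicate wells show activity change below -50%, luminescence cut by over half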;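 further: luciferase reports HSF-1 transcriptional activity via heat shock element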
GAA850 FXN act: FXN promoter activators, primary screen, cell-based, luciferase luminescence, HEK293 lucGAA850. HEK293 lucGAA850 FXN promoter luciferase reporter, 24 h; percent of 10 µM SAHA response. activation, % at 6 µM. hit rate 0.56% among 360,000;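 active means activation above the average of all compounds screened plus 3 SD, cutoff fixed separately per campaign, cut at about 7.5% in these data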
DAX1 inh: DAX1 (NR0B1) inhibitors, primary screen, cell-based, HEK293, Gal4-DAX1, luciferase luminescence; HEK293 Gal4-DAX1 luciferase reporter; inhibition, % at 6.75 µM; hit rate 0.99% among 340,000; AID 504766, 2011;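 active means inhibition above the mean over all tested compounds plus 3 SD, cut at about 4.2% in these data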;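 further: inhibition shows as a rise in luminescence from relieved DAX1 repression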
HSF-1 act: HSF-1 activators, primary screen, NIH3T3-HGL cells, MG132 stress, luminescence, single point | NIH3T3-HGL HSF-1 luciferase reporter, 8 h; 100% = twice DMSO control signal | activation, % at 9 µM | hit rate 1.7% among 300,000 | AID 504408, 2011;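 active means mean replicate activation of at least 50% with a set share of replicates each reaching 50%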
Hits are given with their value. Only some compounds are listed: those with a hit (about 5.4% of all), similar ones and a draw of the others.

`CCC1(C)N=C(N)Nc2nc3cc(C)c(C)cc3n21` (stereo not given) gave AHR act inactive, HSF1 inhib inactive, GAA850 FXN act inactive, DAX1 inh inactive and HSF-1 act 70.7.
For CC(C)C#Cc1cnc2c(c1)C(=O)N([C@H](C)CO)C[C@@H](C)[C@H](CN(C)C(=O)Nc1ccccc1F)O2 the results were GAA850 FXN act inactive and DAX1 inh inactive.
Screening Clc1ccc2[nH]c3c(NCC4CCCO4)ncnc3c2c1 (stereo not given) returned AHR act 76.2, HSF1 inhib inactive and HSF-1 act inactive.
Cc1ccc(CN2C(=O)C(Cc3ccccc3)Nc3ncnc(N4CCN(c5ccccc5)CC4)c32)cc1 (stereo not given) was read as AHR act inactive, HSF1 inhib inactive, GAA850 FXN act inactive, DAX1 inh inactive and HSF-1 act inactive.
Screening Cc1ccc(CN2C(=O)C(C)Nc3ncnc(N4CCN(c5ccccn5)CC4)c32)cc1 (stereo not given) returned AHR act 60, HSF1 inhib inactive, GAA850 FXN act inactive, DAX1 inh inactive and HSF-1 act inactive.
For Cc1nc(C)c(-c2ccc(SCC(=O)Nc3cccc(Cl)c3C)nn2)s1 the results were AHR act inactive, HSF1 inhib inactive, GAA850 FXN act inactive, DAX1 inh inactive and HSF-1 act inactive.
Screening CN1CCN(C2=Nc3cc(F)ccc3Cc3ccccc32)CC1 returned AHR act inactive, HSF1 inhib inactive and HSF-1 act inactive.
For Cc1cc(-c2ccc(S(=O)(=O)NCc3ccc(Cl)cc3)cc2)on1 the results were GAA850 FXN act inactive and DAX1 inh inactive.
`COc1cccc(NCc2cc(=O)oc3cc(-c4ccccc4)c(O)cc23)c1` gave AHR act 76, HSF1 inhib inactive, GAA850 FXN act inactive, DAX1 inh inactive and HSF-1 act inactive.
`Cc1ccc2c(CC(=O)Nc3sccc3C(N)=O)coc2c1` gave AHR act inactive, HSF1 inhib inactive, GAA850 FXN act inactive, DAX1 inh inactive and HSF-1 act 83.7.
O=C(O)CCn1cc(/C=N/O)c(-c2cccc([N+](=O)[O-])c2)n1 was read as AHR act inactive, HSF1 inhib inactive, GAA850 FXN act inactive, DAX1 inh inactive and HSF-1 act inactive.
CCN1C(=O)[C@H]2[C@H]3CN=C(SCc4ccc(C(=O)OC)cc4)N3[C@@](CC)(C(=O)OC)[C@H]2C1=O was read as GAA850 FXN act inactive and DAX1 inh inactive.
COc1ccc(C(C(=O)NC2CCCCC2)N(C(=O)CCCC(=O)Nc2ccccn2)c2ccc3c(c2)OCCO3)cc1 (stereo not given) was read as AHR act inactive, HSF1 inhib inactive, GAA850 FXN act inactive, DAX1 inh inactive and HSF-1 act inactive.
For COc1ccc2nc(-c3ccccc3)[nH]c2c1 the results were AHR act inactive, HSF1 inhib inactive, GAA850 FXN act inactive, DAX1 inh inactive and HSF-1 act inactive.
CN(C)S(=O)(=O)c1ccc2c(c1)c(=O)c(C(=O)NCCCN1CCCCCC1)cn2C was read as AHR act inactive, HSF1 inhib inactive, GAA850 FXN act inactive, DAX1 inh 5.2 and HSF-1 act inactive.
CCOC(=O)c1ccc(NC(=O)c2nc[nH]c2C(=O)N2CCN(C(=O)OC(C)(C)C)CC2)cc1 was read as HSF1 inhib inactive and HSF-1 act inactive.
For CN1CCN(c2ccccc2NC(=O)c2cc(Br)ccc2Cl)CC1 the results were AHR act 55, HSF1 inhib inactive, GAA850 FXN act inactive, DAX1 inh inactive and HSF-1 act inactive.
`Cc1noc2ncnc(Sc3ccc(Cl)cc3)c12` gave AHR act inactive, HSF1 inhib inactive, GAA850 FXN act inactive, DAX1 inh inactive and HSF-1 act 72.
`COc1cc(/C=N/NC(=O)C(Cc2c[nH]c3ccccc23)NC(=O)OCC(C)C)cc([N+](=O)[O-])c1O` (stereo not given) gave AHR act inactive, HSF1 inhib inactive, GAA850 FXN act inactive, DAX1 inh inactive and HSF-1 act inactive.
For CC(OC(=O)Cc1c[nH]c2ccccc12)C(=O)NC1CCCCC1C (stereo not given) the results were AHR act inactive, GAA850 FXN act inactive and DAX1 inh inactive.
For O=C(NNC(=O)c1ccccc1O)c1cc2ccccc2o1 the results were AHR act 68, HSF1 inhib inactive, GAA850 FXN act inactive, DAX1 inh inactive and HSF-1 act inactive.
`c1ccc2c(c1)[nH]c1c(N3CCCC3)ncnc12` gave AHR act 65, HSF1 inhib inactive, GAA850 FXN act inactive, DAX1 inh inactive and HSF-1 act inactive.
For C#Cc1cccc(NC(=O)c2ccc(Cl)cc2Cl)c1 the results were AHR act inactive, HSF1 inhib inactive, GAA850 FXN act inactive, DAX1 inh inactive and HSF-1 act inconclusive.
CCCNC(=O)CCn1nc(-c2ccc(C)cc2)c2ccccc2c1=O was read as AHR act inactive, HSF1 inhib inactive, GAA850 FXN act inactive, DAX1 inh inactive and HSF-1 act inactive.
`S=c1[nH]nc(-c2ccc(Cl)cc2)n1/N=C/c1cccs1` gave AHR act 75, HSF1 inhib inactive, GAA850 FXN act inactive and HSF-1 act inactive.
`O=C(NCCSCc1ccco1)Nc1cccc(Cl)c1` gave AHR act inactive, HSF1 inhib inactive, GAA850 FXN act inactive, DAX1 inh inactive and HSF-1 act 60.3.
For Cc1ccc(C#N)c(SCC(=O)Nc2nccs2)n1 the results were AHR act 63, HSF1 inhib inactive, GAA850 FXN act inactive, DAX1 inh inactive and HSF-1 act inactive.
CN(C)C(=O)c1ccc(Nc2ncnc3sc4c(c23)CCCCC4)cc1 was read as AHR act inactive, HSF1 inhib inactive, GAA850 FXN act inactive, DAX1 inh inactive and HSF-1 act inactive.
`Cc1cc(C(=O)Cn2nc(C(=O)O)c3ccccc3c2=O)c(C)n1CCc1ccc(F)cc1` gave AHR act inactive, HSF1 inhib inactive, GAA850 FXN act inactive, DAX1 inh inactive and HSF-1 act inactive.
Screening COC(=O)c1ccc(CNC(=O)C2CCC(=O)N(CCN3CCOCC3)C2)cc1 (stereo not given) returned HSF1 inhib inactive, GAA850 FXN act inactive, DAX1 inh inactive and HSF-1 act inactive.
Screening COc1cc(NC(=O)c2cccc(F)c2)cc(OC)c1OC returned AHR act 63, HSF1 inhib inactive, GAA850 FXN act inactive, DAX1 inh inactive and HSF-1 act inactive.
For Cc1ccc(C(=O)NCc2ccc(N3CCN(C)CC3)cc2)cc1C the results were AHR act inactive, HSF1 inhib -69, GAA850 FXN act inactive, DAX1 inh inactive and HSF-1 act inactive.
COc1cccc(Nc2nc(-c3ccc4c(c3)OCCO4)cs2)c1 was read as AHR act 72, HSF1 inhib inactive, GAA850 FXN act inactive, DAX1 inh inactive and HSF-1 act inactive.
